Screens: PubChem, several laboratories
RecA splice inh: Mtb RecA intein splicing inhibition; inhibition, % (concentration not given with the values); actives 0.75% (n = 290,000); cell-free RecA intein splicing, fluorescence; AID 2221; P9WHJ3; in the data active means inhibition above about 30%; inconclusive means no clear call, values can overlap the other calls;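 further: 0% = vehicle wells and 100% = reference inhibitor control wells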
Target sequence (P9WHJ3 whole entry, looked up, canonical isoform): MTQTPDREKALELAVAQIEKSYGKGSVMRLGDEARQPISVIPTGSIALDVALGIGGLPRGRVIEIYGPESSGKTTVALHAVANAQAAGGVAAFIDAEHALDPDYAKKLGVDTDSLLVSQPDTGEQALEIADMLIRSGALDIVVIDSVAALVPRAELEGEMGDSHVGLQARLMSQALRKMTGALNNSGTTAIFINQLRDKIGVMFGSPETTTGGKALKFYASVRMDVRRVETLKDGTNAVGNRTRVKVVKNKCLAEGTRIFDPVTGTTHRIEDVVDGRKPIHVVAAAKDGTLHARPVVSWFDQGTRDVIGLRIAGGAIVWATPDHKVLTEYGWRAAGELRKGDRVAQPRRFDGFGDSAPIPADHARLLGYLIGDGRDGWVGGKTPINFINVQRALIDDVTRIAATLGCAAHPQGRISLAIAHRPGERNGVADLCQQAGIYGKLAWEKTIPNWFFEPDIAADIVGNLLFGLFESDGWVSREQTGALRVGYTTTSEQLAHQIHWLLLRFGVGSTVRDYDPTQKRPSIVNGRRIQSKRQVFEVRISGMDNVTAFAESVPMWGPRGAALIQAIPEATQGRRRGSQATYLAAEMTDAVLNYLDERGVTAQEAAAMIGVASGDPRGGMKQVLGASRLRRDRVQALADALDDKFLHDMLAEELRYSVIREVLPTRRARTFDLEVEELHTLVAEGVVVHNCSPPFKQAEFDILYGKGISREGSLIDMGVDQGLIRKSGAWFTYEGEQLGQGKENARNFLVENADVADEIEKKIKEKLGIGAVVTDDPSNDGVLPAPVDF
FadD28 binding: M. tuberculosis FadD28 bisubstrate binding inhibition; FadD28 bisubstrate probe binding, fluorescence polarization; inhibition, % at 12.5 µM; actives 0.22% (n = 360,000); AID 588549; in the data active means inhibition above about 8.5%, passing the limit was not always enough; inconclusive means no clear call, values can overlap the other calls
UGM FP inh: blocks M. tuberculosis UGM enzyme; P9WIQ1; inhibition, % at 10 µM; purified UGM, fluorescence polarization probe displacement; actives 0.06% (n = 320,000); in the data active means inhibition above about 10%, passing the limit was not always enough; inconclusive means no clear call, values can overlap the other calls
Mtb hypoxia rep: inhibitors of hypoxia-regulated fluorescent reporter in Mycobacterium tuberculosis. M. tuberculosis hypoxia-regulated fluorescent reporter, fluorescence. actives 0.1% (n = 300,000). AID 1159583. fluorescence inhibition, % (test concentration not listed); in the data active means fluorescence inhibition mostly above about 23%, no sharp cut-off; inactive means mostly below about 17%
Rv3671c inh: inhibits the M. tuberculosis serine protease Rv3671c; P9WHR9; inhibition, % at 5.96 µM; actives 0.048% (n = 320,000); AID 2606; in the data active means inhibition above about 38%;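 further: extracellular domain of Rv3671c used as enzyme; 0% = enzyme with DMSO and 100% = no enzyme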
GFP chromophore: counter-screen GFP chromophore formation inhibition; shares compounds with RecA splice inh; cell-free GFP chromophore formation, fluorescence; EC50, µM; actives 83% (n = 2,100); AID 434968; call rule not given here
The depositor's hits bear a star; ? = inconclusive; . = no result shown. Most compounds without a hit are left out; they make up all but 0.92% or so of the library.

SMILES	RecA splice inh	FadD28 binding	UGM FP inh	Mtb hypoxia rep	Rv3671c inh	GFP chromophore
Cc1n[nH]c(C)c1N1C(=O)c2cccc3c(N4CCCCCC4)ccc(c23)C1=O	-70.2	2.1	13.6*	-8.1	18.9	.
CCCCCCCCCC[N+](C)(C)CC/C=C1/c2ccccc2Sc2ccc(Cl)cc21	69.4*	-24.0	-3.2	.	14.4	12*
Cc1cc(-c2ccccc2)nc2cc(C(=O)N(Cc3ccccc3)Cc3ccccc3)nn12	32.5*	-7.8	2.2	.	-14.3	>38
O=C1CC(NC(=O)C(F)(F)F)=NN1c1ccccc1	89.9*	-0.7	0.5	1.8	0.3	16.5*
CC(C)CC1C(C#N)=C(N)Oc2n[nH]c(-c3ccccc3)c21 (stereo not given)	82.5*	-6.3	2.8	.	-6.6	12.8*
Cc1c(N=C2N=C(NC(=O)c3ccc(F)cc3)c3ccccc32)c(=O)n(-c2ccccc2)n1C	.	4.6	18.1*	2.1	-0.5	.
CC1=Nc2ccccc2/C1=C\c1nc(-c2ccccc2)oc1O	0.8	-1.4	3.2	-1.0	-23.6	.
COC(=O)C1=C(C)N(Cc2ccccc2)C(=NCc2cc(OC)c(OC)c(OC)c2)NC1c1ccccc1 (stereo not given)	.	.	.	-12.6	.	.
CCOc1ccccc1C1C(C#N)=C(N)Oc2n[nH]c(CC)c21 (stereo not given)	32.5*	2.5	2.8	11.5	2.1	32.6*
ONc1cccnc1-n1nc(C(F)(F)F)cc1C(F)(F)F	82.4*	.	2.7	.	-8.4	>38
O=C1C(=O)c2ccccc2-c2ccccc21	53.5*	0.1	2.8	.	-143.2	6.94*
CC1(C)Cc2c(C#N)c(N)n(-c3ccccc3)c(=S)c2CO1	-0.3	-3.4	0.6	8.1	2.3	.
CC1CN(C(C)CO)C(=O)Cc2cc(NC(=O)CCC(F)(F)F)ccc2OC1CN(C)CC1CC1 (stereo not given)	.	.	.	14.9	.	.
COc1ccccc1C(NC(=O)CC(C)C)c1c(O)ccc2ccccc12 (stereo not given)	-5.3	-0.6	-1.3	3.0	-0.5	.
O=c1oc2cc(Oc3ccc(C(F)(F)F)cc3[N+](=O)[O-])ccc2c2c1CCC2	-4.2	-1.6	-0.7	6.7	-5.6	.
CCOC(=O)N1C(=O)[C@@](c2ccc(Cl)cc2)(C(C)C)N1C(=O)OCC	48.7*	-0.8	-0.9	.	3.6	33*
CC(=O)C1=C(c2ccc(Br)cc2)C(=O)c2ccccc2C1=O	58.2*	-0.2	2.4	2.7	-23.4	3.14*
Cc1[nH]nc2c1C(CC(C)C)C(C#N)=C(N)O2 (stereo not given)	72.2*	1.5	-1.3	.	-3.7	20.5*
O=c1oc2cc(Oc3c([N+](=O)[O-])cc(C(F)(F)F)cc3[N+](=O)[O-])ccc2c2c1CCCC2	41.5*	1.3	3.1	-4.5	-2.7	0.962*
C=CCCC(Cc1ccc(F)cc1)C(=O)OCC(NC(=O)C(CC=C)CC(=O)NC(CO)Cc1ccccc1)C(C)(C)C (stereo not given)	.	.	.	11.0	.	.
CCn1c(COc2ccc(Cl)cc2)nnc1SCc1ccc(C#N)cc1	0.0	-8.2	0.6	.	0.6	.
Nn1cnnc1N/N=C/c1ccc(Cl)c([N+](=O)[O-])c1	59.4*	-1.5	2.2	.	-143.9	25.4*
O=C(O)c1ccc(NC2=CC(=NS(=O)(=O)c3ccccc3)c3ccccc3C2=O)cc1	.	.	.	9.2	.	.
O=C(NN=Cc1ccc(N2CCCC2)c([N+](=O)[O-])c1)c1cccnc1	.	.	.	14.3	.	.
CCCCC1CN=C(N)N1CC(C)(C)C (stereo not given)	.	.	.	6.8	.	.
SMILES	RecA splice inh	FadD28 binding	UGM FP inh	Mtb hypoxia rep	Rv3671c inh	GFP chromophore
Nc1ccc(NC(=O)c2ccc(C(=O)Nc3ccc(N)cc3)cc2)cc1	0.2	0.0	-0.6	.	-3.9	.
COc1ccc(C2=NN(C(=O)/C=C/c3ccccc3)C(c3ccccc3)C2)c(OC(C)=O)c1 (stereo not given)	35.7*	0.4	0.1	-4.5	0.6	>38
CC(C)c1nnc(NC(=O)c2c(O)c3cccc4c3n(c2=O)CCC4)s1	1.5	-1.3	1.3	9.3	-1.2	.
CC(=O)NCCn1c(SCc2ccccc2C)nc2ccccc2c1=O	32.0*	-3.0	0.9	-1.4	9.0	>38
COC(=O)c1sc(SC)c2c1CC(C)(C)CC2=NO	.	.	.	0.7	.	.
CCCc1[nH]nc2c1C(CCc1ccccc1)C(C#N)=C(N)O2 (stereo not given)	55.4*	-1.3	2.6	-0.5	-1.1	22.2*
O=C(OCn1ncc(Cl)c(Cl)c1=O)c1ccc(C(F)(F)F)cc1	80.1*	-0.8	.	10.7	.	1.39*
CCOC(=O)c1c(C)oc2c1c1c(c3ccccc32)OCN(CCCC(=O)O)C1	89.7*	-0.9	0.5	19.2	2.9	19.9*
O=C1C2=C(c3ccccc31)[N+](=O)C1CCCCC1N2[O-] (stereo not given)	81.9*	-0.2	3.2	.	-11.7	7.95*
CN1CCN(C(c2ccc(F)cc2)c2ccc3cccnc3c2O)CC1 (stereo not given)	.	0.8	.	-2.0	.	.
COc1cccc(C(=O)O/N=C(\N)c2ccc([N+](=O)[O-])cc2)c1OC	51.6*	-1.5	-0.4	-7.2	5.2	>38
C#CCOc1ccc(OC)cc1C(c1c(C)[nH][nH]c1=O)c1c(C)[nH][nH]c1=O	94.9*	1.9	1.2	11.9	.	0.413*
CCN1C(=O)C2C(c3ccc(-c4ccccc4)cc3)N[C@@](C)(C(=O)OC)C2C1=O (stereo not given in full)	.	.	.	7.0	.	.
Cc1ccc2c(c1)N(C(=O)CSc1nncn1C)C(C)(C)c1ssc(=S)c1-2	38.6*	0.3	1.3	.	3.2	13.7*
CCN(CC)CCN1C(=O)C(O)=C(C(C)=O)C1c1ccccc1[N+](=O)[O-] (stereo not given)	76.7*	-1.0	0.6	.	-13.6	7.79*
N#CCC(Cc1ccccc1)N1CCN(CCc2ccccc2)CCC1=O (stereo not given)	.	.	.	-1.0	.	.
COc1ccc(NC(=O)c2ccc(Cl)nc2)cc1S(=O)(=O)N1CCOCC1	.	-3.2	2.7	3.2	-1.7	.
O=c1[nH]cc(NCCc2ccccc2)c(=O)[nH]1	51.9*	-2.1	1.8	.	-0.7	5.49*
COc1ccc(Cn2c(O)c(C=Nc3ccccc3C(=O)O)c3ccccc3c2=O)cc1	11.3	?	-1.0	-7.8	10.7	.
Cc1nn(CCC(=O)O)c2nc(-c3cccnc3)cc(C(F)(F)F)c12	-0.2	-1.4	-0.5	0.3	6.0	.
O=c1c(N2CCOCC2)coc2ccccc12	-7.2	-1.1	0.2	15.3	-2.9	.
O=C(NCc1cccs1)C(Cc1ccccc1)NS(=O)(=O)c1cccs1 (stereo not given)	1.0	1.3	-0.7	3.2	-5.3	.
COCCn1c(N)c(C(=O)NCc2cccs2)c2nc3ccccc3nc21	62.2*	-1.7	1.3	8.4	-83.6	>38
Cc1cc(Cl)ccc1NC(=O)C=NO	.	.	.	5.8	.	.
CCN1C(=O)C2C(c3ccc(-c4ccc(OC)cc4)c(OC)c3)N3CCC[C@@]3(C(=O)OC)C2C1=O (stereo not given in full)	.	.	.	1.7	.	.
COc1ccccc1C(NC(C)=O)c1c(O)ccc2ccc(O)cc12 (stereo not given)	78.7*	1.6	1.3	10.5	0.4	5.15*
CCC(=O)Nc1c(C)nn(C(=O)CC)c1C	56.6*	-0.9	-1.1	.	-6.1	>38
COc1ccc(NC(=O)COc2ccccc2C)cc1S(=O)(=O)N1CCCCC1	4.9	1.7	3.0	-0.2	-1.6	.
O=C(Cn1cnc2c(nnn2Cc2ccccc2F)c1=O)NCC1CCCO1 (stereo not given)	-2.1	-1.6	-3.7	-0.8	-0.6	.
CN(C)C1C(=O)C(C(N)=O)=C(O)C2(O)C(=O)C3=C(O)c4c(O)cccc4C(C)(O)C3C(O)C12 (stereo not given)	-6.2	2.3	0.9	.	18.7	.
